± gives the standard deviation of the averaged measurements.
Assays:
DLD1 [1] = assay: cell viability (CellTiter-Glo) relative to plate median (fraction of plate median); higher = more viable cells; conditions: 5 µM; treatment time 24 h; reporter: 7TFP
Outline: (§1)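 Stable lentiviral TCF/Wnt firefly luciferase reporters (7TFP or TCF4/Wnt) were present in the colorectal cancer cell lines used. These cells received library compounds at a final 5 µM for 24 h, and parallel plates were read for firefly luciferase or CellTiterGlo luminescence. Each well was normalised to the plate median, and the value reported is the mean of two independent replicates.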

HCT116 = assay: as above; conditions: 5 µM; treatment time 24 h; reporter: TCF4/Wnt
Outline: as §1

SW480 [2] = assay: as above; conditions: 5 µM; treatment time 24 h; reporter: 7TFP
Outline: as §1

DLD1 [3] = assay: TCF/Wnt firefly luciferase reporter signal relative to plate median (fraction of plate median); higher = higher Wnt reporter signal; conditions: 5 µM; treatment time 24 h; reporter: 7TFP
Outline: as §1

SW480 [4] = assay: as above; conditions: 5 µM; treatment time 24 h; reporter: 7TFP
Outline: as §1

Row | Compound | cell viability (DLD1 [1]) | cell viability (HCT116) | cell viability (SW480 [2]) | TCF/Wnt firefly luciferase reporter signal (DLD1 [3]) | TCF/Wnt firefly luciferase reporter signal (SW480 [4])
1 | COc1ccc2c(c1OC)C(=O)O[C@@H]2[C@H]1c2c(cc3c(c2OC)OCO3)CCN1C | 0.9895 ± 0.0092 | 0.879 ± 0.0099 | 0.995 ± 0.0014 | 0.973 ± 0.17 | 0.945 ± 0.15
2 | O=C(O)c1cc(O)c2c(c1)C(=O)c1cc(O)cc(O)c1C2=O | 0.873 ± 0.11 | 0.866 ± 0.057 | 0.991 ± 0.013 | 0.926 ± 0.22 | 1.12 ± 0.11
3 | CC(=O)Nc1ccc(OC(=O)c2ccccc2O)cc1 | 0.999 ± 0.016 | 0.989 ± 0.03 | 0.978 ± 0.074 | 1 ± 0.095 | 0.891 ± 0.043
4 | CC(C)CCC[C@@H](C)[C@H]1CC[C@H]2[C@@H]3CC=C4C[C@@H](O)CC[C@]4(C)[C@H]3CC[C@]12C | 1.03 ± 0.067 | 1 ± 0.11 | 1.015 ± 0.0071 | 1.05 ± 0.081 | 1.04 ± 0.042
5 | CC12CCCC(O)(C1)C1CC(C)(C)C1CC2 (stereo not drawn) [beta-CARYOPHYLLENE ALCOHOL] | 0.91 ± 0.072 | 1.12 ± 0.14 | 1 ± 0.04 | 1.1 ± 0.028 | 1.04 ± 0.028
6 | CCc1nc(N)nc(N)c1-c1ccc(Cl)cc1 | 0.972 ± 0.082 | 0.999 ± 0.03 | 1.02 ± 0.021 | 1.1 ± 0.23 | 1.1 ± 0.042
7 | O=c1c(-c2ccccc2)coc2cc(O)cc(O)c12 | 0.94 ± 0.11 | 0.883 ± 0.027 | 0.993 ± 0.053 | 0.926 ± 0.097 | 1.04 ± 0.18
8 | C[N+](C)(C)CCO.[Cl-] | 0.975 ± 0.0071 | 1.01 ± 0.068 | 0.929 ± 0.045 | 1.03 ± 0.021 | 1.1 ± 0.042
9 | C[C@@H]1CC[C@@]2(OC1)O[C@H]1C[C@H]3[C@@H]4CC[C@H]5C[C@@H](O)CC[C@]5(C)[C@H]4CC[C@]3(C)[C@H]1[C@@H]2C | 0.953 ± 0.0057 | 0.875 ± 0.037 | 1.01 | 1.06 ± 0.028 | 0.931 ± 0.037
10 | Cc1ccc(S(=O)(=O)NC(=O)NN2CCCCCC2)cc1 | 0.911 ± 0.047 | 0.918 ± 0.018 | 0.968 ± 0.019 | 0.881 ± 0.071 | 0.998 ± 0.031
11 | Cc1cc(NS(=O)(=O)c2ccc(N)cc2)no1 | 1.035 ± 0.0071 | 1.15 ± 0.035 | 1.01 | 1.09 ± 0.11 | 0.988 ± 0.032
12 | Nc1ccc(S(=O)(=O)Nc2ccnn2-c2ccccc2)cc1 | 1.03 ± 0.058 | 1 ± 0.052 | 0.939 ± 0.013 | 1 ± 0.011 | 1.06 ± 0.057
13 | CCCCNc1ccc(C(=O)OCCN(C)C)cc1 | 1.04 ± 0.042 | 1.12 ± 0.085 | 1.02 ± 0.035 | 1.1 ± 0.035 | 0.973 ± 0.0085
14 | OCc1cccnc1 | 0.978 ± 0.088 | 1.05 ± 0.17 | 0.934 ± 0.016 | 0.988 ± 0.12 | 0.917 ± 0.017
15 | CC[C@@H]1C(=O)OC[C@@H]1Cc1cncn1C | 1.015 ± 0.0071 | 0.953 ± 0.067 | 0.992 ± 0.012 | 1.18 ± 0.05 | 1.16 ± 0.16
16 | O=C1CCc2cc(OCCCCc3nnnn3C3CCCCC3)ccc2N1 | 0.979 ± 0.03 | 1.09 ± 0.028 | 1.035 ± 0.0071 | 1.03 ± 0.021 | 0.987 ± 0.075
17 | COC(=O)/C=C/C(C)=C\C=C\C(C)=C\C=C\C=C(C)\C=C\C=C(C)\C=C\C(=O)O | 1.05 ± 0.057 | 1.05 ± 0.028 | 0.968 ± 0.046 | 0.981 ± 0.042 | 0.997 ± 0.047
18 | Cc1nnc(SCC2=C(C(=O)O)N3C(=O)[C@@H](NC(=O)Cn4cnnn4)[C@H]3SC2)s1 | 0.941 ± 0.035 | 0.941 ± 0.011 | 0.962 ± 0.044 | 0.942 ± 0.15 | 0.834 ± 0.16
19 | CO[C@@H]1[C@@H](OC(N)=O)[C@@H](O)[C@H](Oc2ccc3c(O)c(NC(=O)c4ccc(O)c(CC=C(C)C)c4)c(=O)oc3c2C)OC1(C)C | 0.988 ± 0.088 | 0.8935 ± 0.005 | 1.004 ± 0.0085 | 1.27 ± 0.05 | 1.14
20 | C[C@H](CCC(=O)O)[C@H]1CC[C@H]2[C@@H]3CC[C@@H]4C[C@H](O)CC[C@]4(C)[C@H]3C[C@H](O)[C@]12C | 0.982 ± 0.025 | 1.04 ± 0.11 | 1 ± 0.024 | 1.03 ± 0.13 | 1.01 ± 0.053
21 | CC(C)C1=C2[C@H]3CCC4[C@@H]5[C@H](O[C@@H]6OC[C@@H](O)[C@H](O[C@@H]4O)C65O)[C@]3(C)CC[C@@]2(C)CC1 (stereo not given in full) | 0.915 ± 0.067 | 0.862 ± 0.11 | 0.938 ± 0.011 | 0.873 ± 0.014 | 0.968 ± 0.045
22 | CC1(C)OC(=O)NC1=O | 0.893 ± 0.18 | 0.9705 ± 0.0064 | 0.965 ± 0.092 | 1.08 ± 0.11 | 0.932 ± 0.14
23 | COc1ccc2c(c1)OC/C(=C\c1ccc(OC)c(O)c1)C2=O | 0.933 ± 0.054 | 1.02 | 1.03 ± 0.035 | 0.972 ± 0.11 | 0.98 ± 0.086
24 | COc1ccc2c(c1)OCC(Cc1ccc(O)c(OC)c1)C2=O (stereo not given) | 0.99 ± 0.014 | 1.04 ± 0.07 | 0.915 ± 0.049 | 0.887 ± 0.066 | 0.971 ± 0.084
25 | CC(C)c1nc(N(C)S(C)(=O)=O)nc(-c2ccc(F)cc2)c1/C=C/[C@@H](O)C[C@@H](O)CC(=O)O | 0.93 ± 0.11 | 0.9675 ± 0.00071 | 1.02 ± 0.014 | 0.984 ± 0.08 | 0.913 ± 0.15
26 | CCC(C)C(NC)C(=O)O (stereo not given) | 0.959 ± 0.073 | 0.923 ± 0.058 | 0.946 ± 0.05 | 1.01 ± 0.22 | 0.947 ± 0.09
27 | N[C@@H](C(=O)N[C@@H]1C(=O)N2C(C(=O)O)=C(Cl)CS[C@H]12)c1ccccc1 | 0.963 ± 0.029 | 0.955 ± 0.064 | 0.953 ± 0.028 | 0.897 ± 0.079 | 0.742 ± 0.025
28 | NC/C=C/C(=O)O | 1.03 ± 0.088 | 1.01 ± 0.095 | 1 ± 0.068 | 0.965 ± 0.079 | 1 ± 0.11
29 | COc1cc(O)c(C(=O)/C=C/c2ccc(O)c(OC)c2)c(OC)c1 | 1.025 ± 0.0071 | 1.03 ± 0.083 | 1.1 ± 0.071 | 0.882 ± 0.11 | 0.894 ± 0.037
30 | COC(=O)[C@@H]1[C@H]2C[C@H]3c4[nH]c5ccccc5c4CCN3C[C@@H]2CC[C@@H]1O | 0.964 ± 0.033 | 1.08 ± 0.13 | 1.005 ± 0.0071 | 0.919 ± 0.16 | 0.9165 ± 0.0021
